The values that follow come from ChEMBL document CHEMBL2218924, “A broad activity screen in support of a chemogenomic map for kinase signalling research and drug discovery” (Biochem J, 2013).

One may read the residual activity as the signal under treatment as a percentage of the control signal.

Test [1] concerns the target T1, Ephrin type-B receptor 1 (Homo sapiens) (UniProt P54762).
T1 sequence (whole entry): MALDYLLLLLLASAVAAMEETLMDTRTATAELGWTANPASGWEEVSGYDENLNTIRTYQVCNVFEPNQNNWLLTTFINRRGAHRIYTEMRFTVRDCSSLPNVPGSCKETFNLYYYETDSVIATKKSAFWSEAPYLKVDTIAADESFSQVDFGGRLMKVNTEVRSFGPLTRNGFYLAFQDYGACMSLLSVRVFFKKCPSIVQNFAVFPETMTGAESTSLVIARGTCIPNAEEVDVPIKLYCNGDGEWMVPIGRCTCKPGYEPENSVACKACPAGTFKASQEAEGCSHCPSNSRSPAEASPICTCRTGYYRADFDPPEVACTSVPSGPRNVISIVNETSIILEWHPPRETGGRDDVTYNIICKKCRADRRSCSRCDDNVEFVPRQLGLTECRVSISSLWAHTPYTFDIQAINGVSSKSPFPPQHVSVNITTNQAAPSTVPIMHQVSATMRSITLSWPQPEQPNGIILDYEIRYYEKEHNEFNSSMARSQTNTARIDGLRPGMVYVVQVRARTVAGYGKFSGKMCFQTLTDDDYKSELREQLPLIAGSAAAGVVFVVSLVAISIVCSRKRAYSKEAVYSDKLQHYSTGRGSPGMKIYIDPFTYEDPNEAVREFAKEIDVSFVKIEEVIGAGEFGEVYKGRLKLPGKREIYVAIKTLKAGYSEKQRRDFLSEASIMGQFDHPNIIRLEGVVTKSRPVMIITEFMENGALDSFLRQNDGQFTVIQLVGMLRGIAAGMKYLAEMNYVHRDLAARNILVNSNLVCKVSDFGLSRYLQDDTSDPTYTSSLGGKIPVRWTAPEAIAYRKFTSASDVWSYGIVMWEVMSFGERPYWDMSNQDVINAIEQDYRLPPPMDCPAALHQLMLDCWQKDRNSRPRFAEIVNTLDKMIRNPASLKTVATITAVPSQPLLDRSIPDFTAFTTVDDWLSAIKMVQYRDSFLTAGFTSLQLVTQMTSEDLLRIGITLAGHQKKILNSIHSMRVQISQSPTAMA
The settings on record: at 10 µM.

Test [2] concerns the target T2, Ephrin type-B receptor 2 (Homo sapiens) (UniProt P29323).
T2 sequence (whole entry): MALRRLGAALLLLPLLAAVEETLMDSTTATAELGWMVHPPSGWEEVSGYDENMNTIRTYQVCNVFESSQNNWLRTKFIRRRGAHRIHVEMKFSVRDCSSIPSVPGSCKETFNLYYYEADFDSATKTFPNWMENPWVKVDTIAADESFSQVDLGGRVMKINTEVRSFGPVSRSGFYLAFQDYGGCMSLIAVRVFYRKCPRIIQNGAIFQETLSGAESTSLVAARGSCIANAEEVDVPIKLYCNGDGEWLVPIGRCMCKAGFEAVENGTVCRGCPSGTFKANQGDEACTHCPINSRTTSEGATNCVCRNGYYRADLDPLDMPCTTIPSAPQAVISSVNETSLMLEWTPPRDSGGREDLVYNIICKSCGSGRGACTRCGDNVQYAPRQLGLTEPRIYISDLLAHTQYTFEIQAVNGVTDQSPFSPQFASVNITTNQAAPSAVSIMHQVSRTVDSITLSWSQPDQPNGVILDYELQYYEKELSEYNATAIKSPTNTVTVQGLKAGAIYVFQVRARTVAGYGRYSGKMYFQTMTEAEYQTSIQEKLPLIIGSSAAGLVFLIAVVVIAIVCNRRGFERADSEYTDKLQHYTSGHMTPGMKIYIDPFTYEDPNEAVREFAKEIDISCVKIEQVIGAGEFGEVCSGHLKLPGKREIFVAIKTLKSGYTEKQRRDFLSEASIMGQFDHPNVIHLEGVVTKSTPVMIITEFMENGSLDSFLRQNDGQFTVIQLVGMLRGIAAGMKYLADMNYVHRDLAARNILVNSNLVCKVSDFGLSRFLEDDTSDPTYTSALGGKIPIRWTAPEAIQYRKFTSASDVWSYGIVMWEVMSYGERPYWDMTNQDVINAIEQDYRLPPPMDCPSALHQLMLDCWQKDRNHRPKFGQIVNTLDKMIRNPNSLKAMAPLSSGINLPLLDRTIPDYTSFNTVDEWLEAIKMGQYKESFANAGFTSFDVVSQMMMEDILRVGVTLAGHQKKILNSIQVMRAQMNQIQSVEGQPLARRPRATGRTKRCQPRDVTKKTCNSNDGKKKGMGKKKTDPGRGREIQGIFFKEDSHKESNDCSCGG
The settings on record: at 1 µM.

Test [3] has as its target T2, Ephrin type-B receptor 2 (Homo sapiens). As to conditions: at 10 µM; call rule not given here.
Test [4] deals with T3, Ephrin type-B receptor 3 (Homo sapiens) (UniProt P54753).
T3 sequence (whole entry): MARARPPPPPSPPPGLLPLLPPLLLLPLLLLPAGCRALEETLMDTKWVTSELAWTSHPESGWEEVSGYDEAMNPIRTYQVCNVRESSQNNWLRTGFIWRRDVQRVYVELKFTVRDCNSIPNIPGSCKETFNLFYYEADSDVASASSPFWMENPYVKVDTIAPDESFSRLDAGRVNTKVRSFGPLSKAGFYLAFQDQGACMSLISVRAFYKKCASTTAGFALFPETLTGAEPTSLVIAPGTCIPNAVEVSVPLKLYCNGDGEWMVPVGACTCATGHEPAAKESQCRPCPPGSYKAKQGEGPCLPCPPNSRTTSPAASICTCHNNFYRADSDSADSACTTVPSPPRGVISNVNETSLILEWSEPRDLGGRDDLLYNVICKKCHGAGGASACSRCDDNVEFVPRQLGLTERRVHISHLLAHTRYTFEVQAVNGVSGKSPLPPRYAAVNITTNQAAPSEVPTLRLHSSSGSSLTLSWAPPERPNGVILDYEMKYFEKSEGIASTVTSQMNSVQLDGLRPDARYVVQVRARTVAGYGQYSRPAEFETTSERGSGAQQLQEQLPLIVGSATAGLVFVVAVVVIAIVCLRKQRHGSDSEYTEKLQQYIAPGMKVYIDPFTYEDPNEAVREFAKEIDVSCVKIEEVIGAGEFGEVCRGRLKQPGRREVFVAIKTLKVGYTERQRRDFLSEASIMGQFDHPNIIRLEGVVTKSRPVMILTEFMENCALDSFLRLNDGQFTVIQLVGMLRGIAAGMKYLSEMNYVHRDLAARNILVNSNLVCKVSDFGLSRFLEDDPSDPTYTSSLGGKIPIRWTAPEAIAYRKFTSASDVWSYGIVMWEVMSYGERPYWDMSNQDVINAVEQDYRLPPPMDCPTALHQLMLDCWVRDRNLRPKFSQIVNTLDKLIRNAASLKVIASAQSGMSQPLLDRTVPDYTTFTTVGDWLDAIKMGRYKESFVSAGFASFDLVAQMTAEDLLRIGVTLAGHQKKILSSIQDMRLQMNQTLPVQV
As to conditions: at 1 µM.

Test [5] deals with T3, Ephrin type-B receptor 3 (Homo sapiens). As to conditions: at 10 µM.
Test [6] has as its target T4, Ephrin type-B receptor 4 (Homo sapiens) (UniProt P54760).
T4 sequence (whole entry): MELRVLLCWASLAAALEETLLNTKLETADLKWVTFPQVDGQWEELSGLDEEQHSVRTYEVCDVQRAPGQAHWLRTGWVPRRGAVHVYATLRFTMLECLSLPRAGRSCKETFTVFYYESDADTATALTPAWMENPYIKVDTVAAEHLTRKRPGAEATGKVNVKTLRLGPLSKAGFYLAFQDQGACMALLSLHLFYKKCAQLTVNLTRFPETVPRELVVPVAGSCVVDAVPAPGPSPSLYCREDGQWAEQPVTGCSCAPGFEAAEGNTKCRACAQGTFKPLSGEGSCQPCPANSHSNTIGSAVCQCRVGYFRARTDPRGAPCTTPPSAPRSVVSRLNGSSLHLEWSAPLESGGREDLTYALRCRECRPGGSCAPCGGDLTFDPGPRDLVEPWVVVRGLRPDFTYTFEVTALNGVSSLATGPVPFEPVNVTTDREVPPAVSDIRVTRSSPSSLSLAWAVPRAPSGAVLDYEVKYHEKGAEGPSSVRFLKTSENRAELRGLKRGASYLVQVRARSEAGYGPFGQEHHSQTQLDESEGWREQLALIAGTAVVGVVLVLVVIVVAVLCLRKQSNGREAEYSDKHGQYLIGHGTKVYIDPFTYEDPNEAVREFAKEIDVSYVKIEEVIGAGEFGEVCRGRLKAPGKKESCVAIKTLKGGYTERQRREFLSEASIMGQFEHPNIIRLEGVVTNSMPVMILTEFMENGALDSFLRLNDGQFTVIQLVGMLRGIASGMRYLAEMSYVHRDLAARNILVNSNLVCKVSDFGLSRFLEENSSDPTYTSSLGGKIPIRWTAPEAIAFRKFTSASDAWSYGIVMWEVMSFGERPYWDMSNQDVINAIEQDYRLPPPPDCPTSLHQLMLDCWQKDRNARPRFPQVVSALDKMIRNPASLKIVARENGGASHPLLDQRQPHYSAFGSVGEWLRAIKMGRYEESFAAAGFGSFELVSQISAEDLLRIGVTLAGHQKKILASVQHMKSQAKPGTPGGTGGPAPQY
The settings on record: at 1 µM.

Test [7] addresses T4, Ephrin type-B receptor 4 (Homo sapiens). The settings on record: at 10 µM.
Test [8] has as its target Receptor tyrosine-protein kinase erbB-4 (Homo sapiens) (UniProt Q15303). As to conditions: at 1 µM.
The target is the same in test [9]. As to conditions: at 10 µM.
Test [10] deals with Focal adhesion kinase 1 (Homo sapiens) (UniProt Q05397). The settings on record: at 1 µM.
Chain of Focal adhesion kinase 1 (Homo sapiens) (Q05397 2-1052 limits assumed): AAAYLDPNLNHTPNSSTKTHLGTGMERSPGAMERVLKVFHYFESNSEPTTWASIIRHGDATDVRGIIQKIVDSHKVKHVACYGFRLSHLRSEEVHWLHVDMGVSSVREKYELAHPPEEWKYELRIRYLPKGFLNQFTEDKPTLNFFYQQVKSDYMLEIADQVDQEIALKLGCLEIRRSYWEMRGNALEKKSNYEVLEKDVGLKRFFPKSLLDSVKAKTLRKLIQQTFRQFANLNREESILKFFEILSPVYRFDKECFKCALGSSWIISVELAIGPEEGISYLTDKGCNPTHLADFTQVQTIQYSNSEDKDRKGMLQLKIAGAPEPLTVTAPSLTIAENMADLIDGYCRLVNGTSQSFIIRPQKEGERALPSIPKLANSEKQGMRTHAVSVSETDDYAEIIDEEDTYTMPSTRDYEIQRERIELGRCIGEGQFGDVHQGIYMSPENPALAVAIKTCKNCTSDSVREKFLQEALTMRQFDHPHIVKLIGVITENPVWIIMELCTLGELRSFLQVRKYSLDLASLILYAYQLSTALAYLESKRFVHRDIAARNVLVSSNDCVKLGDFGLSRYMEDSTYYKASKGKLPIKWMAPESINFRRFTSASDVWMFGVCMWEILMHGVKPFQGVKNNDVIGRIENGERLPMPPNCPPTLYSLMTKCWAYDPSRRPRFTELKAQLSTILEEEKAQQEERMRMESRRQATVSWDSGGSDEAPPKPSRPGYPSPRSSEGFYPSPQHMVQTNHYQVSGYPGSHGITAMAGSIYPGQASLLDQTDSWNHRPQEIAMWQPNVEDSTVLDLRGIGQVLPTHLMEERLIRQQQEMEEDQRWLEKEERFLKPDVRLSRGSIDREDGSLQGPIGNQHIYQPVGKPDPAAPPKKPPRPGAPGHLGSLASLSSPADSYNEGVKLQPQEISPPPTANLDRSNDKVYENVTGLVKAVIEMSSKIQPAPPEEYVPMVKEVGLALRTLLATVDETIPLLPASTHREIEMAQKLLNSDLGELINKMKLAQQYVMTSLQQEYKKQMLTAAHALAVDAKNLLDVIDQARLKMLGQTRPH

Chain of Receptor tyrosine-protein kinase erbB-4 (Homo sapiens) (Q15303 whole entry): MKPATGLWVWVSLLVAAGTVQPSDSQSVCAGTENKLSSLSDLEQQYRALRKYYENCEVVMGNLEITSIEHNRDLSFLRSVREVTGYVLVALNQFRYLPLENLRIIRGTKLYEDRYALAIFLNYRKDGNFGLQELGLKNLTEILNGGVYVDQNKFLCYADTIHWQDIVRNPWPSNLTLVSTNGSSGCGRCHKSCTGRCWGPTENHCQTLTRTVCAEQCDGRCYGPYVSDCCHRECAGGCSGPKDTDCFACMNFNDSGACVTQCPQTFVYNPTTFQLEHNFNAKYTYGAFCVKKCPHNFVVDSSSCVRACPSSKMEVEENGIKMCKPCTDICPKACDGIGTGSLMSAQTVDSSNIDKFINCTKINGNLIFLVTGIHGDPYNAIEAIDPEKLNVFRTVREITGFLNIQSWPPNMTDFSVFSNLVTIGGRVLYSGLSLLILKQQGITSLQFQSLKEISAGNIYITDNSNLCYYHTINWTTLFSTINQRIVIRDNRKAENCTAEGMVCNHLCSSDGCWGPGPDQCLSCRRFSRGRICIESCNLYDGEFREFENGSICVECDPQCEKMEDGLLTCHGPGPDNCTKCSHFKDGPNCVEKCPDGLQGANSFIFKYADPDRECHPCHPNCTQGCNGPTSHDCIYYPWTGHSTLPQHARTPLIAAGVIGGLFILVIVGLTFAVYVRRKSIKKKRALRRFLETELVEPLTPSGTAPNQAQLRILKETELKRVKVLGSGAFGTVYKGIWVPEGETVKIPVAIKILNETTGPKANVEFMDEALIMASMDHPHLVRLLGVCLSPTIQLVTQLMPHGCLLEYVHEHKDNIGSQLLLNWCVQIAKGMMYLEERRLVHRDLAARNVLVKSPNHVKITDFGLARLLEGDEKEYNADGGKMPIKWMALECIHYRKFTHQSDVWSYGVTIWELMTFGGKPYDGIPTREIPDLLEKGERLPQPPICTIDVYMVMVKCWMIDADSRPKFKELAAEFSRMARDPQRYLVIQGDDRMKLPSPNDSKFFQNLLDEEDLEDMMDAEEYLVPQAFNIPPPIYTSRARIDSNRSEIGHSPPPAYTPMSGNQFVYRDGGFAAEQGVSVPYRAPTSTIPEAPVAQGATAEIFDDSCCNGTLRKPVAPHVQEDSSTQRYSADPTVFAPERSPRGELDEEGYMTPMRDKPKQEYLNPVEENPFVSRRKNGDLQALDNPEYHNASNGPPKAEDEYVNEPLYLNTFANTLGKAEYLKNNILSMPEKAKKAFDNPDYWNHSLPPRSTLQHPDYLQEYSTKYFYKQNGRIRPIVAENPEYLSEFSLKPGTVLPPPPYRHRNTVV

Turning to `CCC(=O)Nc1ccc2ncnc(Nc3cccc(Br)c3)c2c1`, the residual activity in test [1] was 97%; in test [2], 105%; in test [3], 55%; in test [4], 111% (inactive); in test [5] it was 120%; in test [6], 81%. For the same compound, the residual activity was determined as 57% in test [7], 59% in [8], 58% in [9] and 131% in test [10].
